In PubChem BioAssay (NCATS) one finds Potency and outcome data, which are given here for 36 compounds.

Molecules are shown by their SMILES. Several values for one entry are separate records, joined by “and”; a condition that tells them apart may be missing. Identical values can stand only once. Inconclusive results are not listed. Activity calls are given as the source filed them. The call rests on the fitted dose curve; in most records, active means well fitted curve in the direction sought with a large enough effect; inconclusive means small, poorly fitted or top-dose-only effect, or another doubt; inactive means no such curve, though single readings can be large; an effect the other way counts as inactive or inconclusive.

Experiment [1] is described as follows: qHTS for Inhibitors of Ubiquitin-specific Protease USP2a Using CHOP2 as the Reporter: Cytotox Assay (AID 652170). Further: nearly all actives have a fitted effect of over 70% in size. Further: potency means the concentration at half of the fitted maximal effect. The gist of the method:
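Cytotoxicity read as ATP luminescence (CellTiter-Glo) after 72 hr compound treatment at 37 deg C. Cells: HCT116, 600/well in DMEM plus 10% FBS. Normalization between DMSO-treated cells and cell-free wells.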
For orientation: Quantitative high-throughput screening tests each substance at several concentrations.

The target in experiment [2] is Ubiquitin carboxyl-terminal hydrolase 2 (Homo sapiens) (UniProt O75604). Put plainly: qHTS for Inhibitors of Ubiquitin-specific Protease USP2a Using CHOP2 as the Reporter: K484 Substrate (AID 652173).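 Further: cleavage of internally quenched K48 di-ubiquitin substrate measured as rising fluorescence over time; nearly all actives have a fitted effect of over 70% in size.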 Further: potency means the concentration at half of the fitted maximal effect. The method in brief:
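Kinetic fluorescence (Ex 525/Em 598) tracked cleavage of an internally quenched K48 di-ubiquitin substrate, added as a 100 nM solution. The enzyme was added as a 5 nM USP2 solution before compound pinning, with no-enzyme controls. Buffer: Tris pH 8, beta-mercaptoethanol, CHAPS.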

The target of experiment [3] is Tyrosine-protein kinase Yes (Homo sapiens) (UniProt P07947). Put plainly: qHTS for small molecule inhibitors of Yes1 kinase: Primary Screen (AID 686947). Further: nearly all actives have a fitted effect of over 60% in size. Further: potency means the concentration at half of the fitted maximal effect. The method in brief: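 In this qHTS format, inhibition is expressed relative to DMSO controls with enzyme (maximum) and without enzyme (minimum). The 60 min room-temperature reaction uses 0.1 mM ATP, with ADP detected by luminescence.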
Tyrosine-protein kinase Yes (Homo sapiens), sequence (P07947 whole entry, looked up): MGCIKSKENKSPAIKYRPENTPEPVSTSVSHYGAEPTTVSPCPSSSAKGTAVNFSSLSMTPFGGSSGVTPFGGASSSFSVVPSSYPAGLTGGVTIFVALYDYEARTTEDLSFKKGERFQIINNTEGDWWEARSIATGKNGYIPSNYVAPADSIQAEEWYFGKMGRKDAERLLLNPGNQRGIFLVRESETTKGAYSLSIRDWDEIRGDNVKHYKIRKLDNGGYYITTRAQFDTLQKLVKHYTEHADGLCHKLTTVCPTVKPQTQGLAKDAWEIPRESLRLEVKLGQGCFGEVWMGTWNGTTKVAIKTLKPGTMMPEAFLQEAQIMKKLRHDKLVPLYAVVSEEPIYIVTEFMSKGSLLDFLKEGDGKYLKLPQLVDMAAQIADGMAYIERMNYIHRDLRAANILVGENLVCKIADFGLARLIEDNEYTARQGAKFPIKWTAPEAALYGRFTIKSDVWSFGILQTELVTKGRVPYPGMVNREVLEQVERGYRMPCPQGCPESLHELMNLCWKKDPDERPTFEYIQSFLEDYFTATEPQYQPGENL

A short description of experiment [4]: qHTS for small molecule inhibitors of Yes1 kinase: Counter Assay (AID 686950).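 Further: no kinase present so only ADP-Glo detection of a fixed ADP amount is tested; luminescence from ADP-Glo reporting ADP in a fixed ATP and ADP mixture; series mostly up to about 77 µM.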 The method in brief: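 ADP-Glo luminescence read after a 60 min room-temperature incubation of compound with an ATP/ADP mix (0.08 mM/0.02 mM) and no kinase, following a 20 min compound preincubation. Signal scaled between ATP+ADP (max) and 0.1 mM ATP-only (min) wells; Tris pH 7.5, Mg2+, DTT.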

Ubiquitin carboxyl-terminal hydrolase 2 (Homo sapiens), sequence (O75604 whole entry, looked up): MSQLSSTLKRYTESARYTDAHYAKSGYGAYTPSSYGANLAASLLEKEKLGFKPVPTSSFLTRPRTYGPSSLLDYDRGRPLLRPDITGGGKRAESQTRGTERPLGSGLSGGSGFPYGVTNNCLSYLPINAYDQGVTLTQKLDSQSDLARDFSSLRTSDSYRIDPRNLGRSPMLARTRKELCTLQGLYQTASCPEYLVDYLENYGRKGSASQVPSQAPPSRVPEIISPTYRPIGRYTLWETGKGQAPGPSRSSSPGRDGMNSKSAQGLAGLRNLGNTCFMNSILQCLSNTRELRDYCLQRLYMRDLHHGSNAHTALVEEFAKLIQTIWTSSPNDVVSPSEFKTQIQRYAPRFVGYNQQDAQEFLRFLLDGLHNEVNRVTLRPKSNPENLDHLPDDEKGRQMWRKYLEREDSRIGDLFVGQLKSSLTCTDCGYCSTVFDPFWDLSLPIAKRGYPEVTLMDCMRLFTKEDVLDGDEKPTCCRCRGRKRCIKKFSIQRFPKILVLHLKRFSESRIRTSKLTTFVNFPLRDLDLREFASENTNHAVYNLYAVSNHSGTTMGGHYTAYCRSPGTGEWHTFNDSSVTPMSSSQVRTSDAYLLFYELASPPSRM

`Cc1ccc(S(=O)(=O)Nc2ccccc2C(=O)Nc2cnc(-c3ccccc3)cn2)cc1`: the Potency in experiment [1] is 16.6 µM (active); in experiment [2], 3.43 µM (active).

For `N#Cc1cnc(NS(=O)(=O)c2ccc(NC(=O)Cc3ccc(Cl)c(Cl)c3)cc2)s1`, in experiment [1], the Potency result is “inactive”. Further, the Potency in experiment [2] was 3.43 µM (active).

Consider `Cc1ccc(S(=O)(=O)Nc2ccccc2Nc2nc(-c3ccccc3)cs2)cc1`, for which, in experiment [1], the Potency entry is “inactive”. The Potency in experiment [2] was 3.85 µM (active).

Regarding `Cc1ccc(S(=O)(=O)Nc2ccccc2C(=O)Nc2ncc(-c3ccccc3)o2)cc1`, the Potency in experiment [1] is 4.69 µM (active); in experiment [2] it was 2.43 µM (active).

For `Cc1ccc(S(=O)(=O)Nc2cnccc2C(=O)Nc2nc(-c3cccc(F)c3)cs2)cc1`, the Potency in experiment [1] was 20.9 µM (active); in experiment [2], 1.37 µM (active).

Consider `Cc1ccc(S(=O)(=O)Nc2ccc(Cl)c(C(=O)Nc3nc(-c4ccccc4)cs3)c2)cc1`, for which, in experiment [1], the Potency result is “inactive”. Also, the Potency in experiment [2] was 2.43 µM (active).

With `O=C(Nc1nc(-c2ccccc2)cs1)c1ccncc1NS(=O)(=O)c1ccc(F)cc1F`, the Potency entry in experiment [1] was “inactive”. The Potency in experiment [2] was 3.06 µM (active).

As to `O=C(Nc1ccc(S(=O)(=O)Nc2nccs2)cc1)c1ccc2ccccc2c1`, the Potency result in experiment [1] is “inactive”. In addition, the Potency in experiment [2] is 2.73 µM (active).

In the case of `Cc1ccc(-c2cc(C(=O)Nc3ccncc3)c3ccccc3n2)cc1C`, the Potency in experiment [1] was 18.7 µM (active); in experiment [2], 13.7 µM (active).

Consider `Cc1ccc(-c2cc(C(=O)Nc3ccc(S(=O)(=O)Nc4cccnc4)cc3)c3ccccc3n2)cc1C`, for which the Potency entry in experiment [1] is “inactive”. Also, the Potency in experiment [2] is 6.85 µM (active).

Take `Cc1ccc(-c2cc(C(=O)Nc3ccc4ccccc4c3)c3ccccc3n2)cc1C`: the Potency entry in experiment [1] is “inactive”. The Potency in experiment [2] is 19.3 µM (active).

For `CC(=O)Nc1ncc(S(=O)(=O)Nc2cnccc2C(=O)Nc2nc(-c3ccccc3)cs2)s1`, the Potency result in experiment [1] was “inactive”. Further, the Potency in experiment [2] is 10.9 µM (active).

Take `N#Cc1cnc(NS(=O)(=O)c2ccc(NC(=O)Cc3ccc(F)c(Cl)c3)cc2)s1`: the Potency entry in experiment [1] is “inactive”. Further, the Potency in experiment [2] is 15.3 µM (active).

In the case of `Cc1ccc(-c2cc(C(=O)Nc3ccc(S(=O)(=O)N(C)Cc4nccs4)cc3)c3ccccc3n2)cc1C`, in experiment [1], the Potency result is “inactive”. For the same compound, the Potency in experiment [2] is 3.85 µM (active).

For the compound `COCOC1CCC(C(=O)Nc2ccc([S+](=O)([O-])Nc3nccs3)cc2)CC1` (stereo not given), the Potency entry in experiment [1] and in experiment [2] was “inactive” each time.

On to `Cc1ccc(S(=O)(=O)Nc2cnccc2C(=O)Nc2nc(-c3ccccc3)cs2)cc1`, for which the Potency is 18.7 µM (active) in experiment [1]; 2.17 µM (active) and 1.72 µM (active) in experiment [2].

Turning to `Cc1ccc(S(=O)(=O)Nc2cnccc2C(=O)Nc2nc(-c3ccc(Cl)cc3)cs2)cc1`, the Potency in experiment [1] was 23.5 µM (active); in experiment [2], 2.17 µM (active).

Regarding `O=C(Nc1nc(-c2ccccc2)cs1)c1ccncc1NS(=O)(=O)c1ccc(F)c(F)c1`, the Potency entry in experiment [1] was “inactive”. Further, the Potency in experiment [2] is 2.17 µM (active).

For `O=C(Nc1nc(-c2ccccc2)cs1)c1ccncc1NS(=O)(=O)c1ccc(Cl)cc1`, in experiment [1], the Potency entry is “inactive”. Besides, the Potency in experiment [2] is 1.53 µM (active).

For `O=C(Nc1nc(-c2ccccc2)cs1)c1ccncc1NS(=O)(=O)c1ccc(F)cc1Cl`, the Potency entry in experiment [1] is “inactive”. Also, the Potency in experiment [2] is 1.93 µM (active).

For `O=C(Nc1nc(-c2ccccc2)cs1)c1ccncc1NS(=O)(=O)c1ccccc1F`, the Potency entry in experiment [1] was “inactive”. Also, in experiment [2], the Potency was 2.43 µM (active).

As to `Cc1ccc(S(=O)(=O)Nc2ccc(OC(F)(F)F)cc2C(=O)Nc2nc(-c3ccccc3)cs2)cc1`, the Potency in experiment [1] is 5.9 µM (active); in experiment [2], 2.43 µM (active).

For the compound `Cc1ccc(-c2cc(C(=O)Nc3cccnc3)c3ccccc3n2)cc1C`, in experiment [1], the Potency entry is “inactive”. In addition, in experiment [2], the Potency is 19.3 µM (active).

For `CNS(=O)(=O)c1ccc(NC(=O)c2cc(-c3ccc(C)c(C)c3)nc3ccccc23)cc1`, in experiment [1], the Potency result was “inactive”. The Potency in experiment [2] was 4.85 µM (active).

Take `Cc1ccc(-c2cc(C(=O)Nc3ccc4[nH]ccc4c3)c3ccccc3n2)cc1C`: in experiment [1], the Potency result is “inactive”. Further, the Potency in experiment [2] was 8.63 µM (active).

As to `N#Cc1ccc(S(=O)(=O)Nc2cnccc2C(=O)Nc2nc(-c3ccccc3)cs2)cc1`, the Potency result in experiment [1] was “inactive”. Also, the Potency in experiment [2] was 2.43 µM (active).

`Cc1ccc(S(=O)(=O)Nc2cc(Cl)c(Cl)cc2C(=O)Nc2nc(-c3ccccc3)cs2)cc1`: the Potency was 5.26 µM (active) in experiment [1] and 1.37 µM (active) in experiment [2].

For `CCCCC1CCC(C(=O)Nc2ccc(S(=O)(=O)Nc3cc(C)on3)cc2)CC1` (stereo not given), the Potency entry in experiment [1] was “inactive”. In experiment [2], the Potency is 12.2 µM (active).

With `Cc1ccc(-c2cc(C(=O)Nc3ccc(S(=O)(=O)Nc4ccncc4)cc3)c3ccccc3n2)cc1C`, the Potency entry in experiment [1] is “inactive”. Besides, in experiment [2], the Potency was 9.68 µM (active).

Regarding `Cc1ccc(S(=O)(=O)Nc2cnccc2C(=O)Nc2nc(-c3nc4ccccc4s3)cs2)cc1`, the Potency result in experiment [1] was “inactive”. Moreover, in experiment [2], the Potency is 1.72 µM (active).

On to `COc1cc(C=NNc2ncnc3[nH]ncc23)ccc1O`, for which the Potency in experiment [3] was 0.232 µM (active).

Take `Cc1ccc(O)cc1Nc1ccnc2cc(-c3ccccn3)ccc12`: in experiment [3], the Potency is 0.0073 µM (active). Moreover, the compound was classed as inactive in experiment [4].

`CN1CCN(Cc2ccc(-c3cc4ncnc(Nc5ccc(OCc6cccc(F)c6)c(Cl)c5)c4s3)o2)CC1`: in experiment [3], the Potency was 0.823 µM (active). Further, the call in experiment [4] was inactive.

On to `FC(F)(F)c1cccc(Nc2nccc(-c3cnn4nc(-c5ccccc5)ccc34)n2)c1`, for which the Potency in experiment [3] is 14.6 µM (active). Moreover, in experiment [4], the result was inactive.

Turning to `Cc1ccc(C(=O)NC2CCCCC2)cc1-c1ccc(C(=O)NCC2CC2)cc1`, the Potency result in experiment [3] was “inactive”.

In the case of `NC(=O)c1cc(-c2ccncc2)cc(-c2ccccc2)c1N`, in experiment [3], the Potency was 0.519 µM (active). Besides, the compound was called inactive in experiment [4].
